These results are taken from PubChem BioAssay (NCI).

About 83,000 compounds went through this panel and 20% of them were active in at least one assay; those are over-represented in the sample as a whole.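 Interpretation: 100, growth as untreated; towards 0, rising growth inhibition; 0, no net growth; 0 to -100, cell death. Compounds scoring below 10 were considered active.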 A number with no mark means an inactive call. The source made the active and inactive calls.

Among the test systems are HCT-15 colon; HT29 colon; SNB-75 CNS; SNB-19 CNS; U251 CNS; PC-3 prostate; SK-MEL-5 melanoma; UACC-62 melanoma; LOX IMVI melanoma; SK-MEL-28 melanoma.
Holding throughout (experiment): NCI-60 one-dose screen, 48 h (100 = growth as untreated, 0 = no growth, -100 = all killed)
Conditions in all cases: 10 µM unless noted

`CCCc1cc(CCC)n2nc(N)nc2n1`: the growth is 107% with HCT-15 colon; 108% in the experiment with HT29 colon; 95.6% with SNB-75 CNS; 113% in the experiment with SNB-19 CNS; 110% in the experiment on U251 CNS; 96.9% in the experiment on PC-3 prostate. For the same compound, the growth with SK-MEL-5 melanoma was 107%; with UACC-62 melanoma, 111%; in the experiment on LOX IMVI melanoma, 105%; with SK-MEL-28 melanoma, 105%.

As for `CN(C)CCCN(CCC1CCCCC1)CCC1CCCCC1`, the growth was 15% in the experiment on HCT-15 colon; 7.47% (active) in the experiment on HT29 colon; 62.2% in the experiment on SNB-75 CNS; 86.7% in the experiment with SNB-19 CNS; 12.3% in the experiment on U251 CNS; 46.9% in the experiment with PC-3 prostate. In addition, the growth is -82.1% (active) with SK-MEL-5 melanoma, -78.5% (active) with UACC-62 melanoma, 5.93% (active) in the experiment with LOX IMVI melanoma and -97.8% (active) with SK-MEL-28 melanoma.

For `Cc1cc2c(C(C)C)c(O)c(O)c(/C=N/O)c2c(O)c1-c1c(C)cc2c(C(C)C)c(O)c(O)c(/C=N/O)c2c1O`, the growth is 29.3% in the experiment on HCT-15 colon; 1.38% (active) in the experiment with HT29 colon; 80.3% with SNB-75 CNS; 30.4% in the experiment with SNB-19 CNS; 1.13% (active) with U251 CNS; 27.9% in the experiment with PC-3 prostate. In addition, the growth in the experiment on SK-MEL-5 melanoma was 16.3%; in the experiment with UACC-62 melanoma, 9.12% (active); in the experiment with LOX IMVI melanoma it was -22.9% (active); in the experiment with SK-MEL-28 melanoma, 19.8%.

For `COC(=O)c1cc(-c2ccc(OC)c(OC)c2)[nH]c1N/N=C/c1c(Cl)cccc1Cl`, the growth with HCT-15 colon is 28.4%; in the experiment with HT29 colon, 13.7%; in the experiment on SNB-75 CNS, 4.55% (active); in the experiment on SNB-19 CNS it was 36.1%; with U251 CNS it was 30.2%; with PC-3 prostate it was 26.3%. Further, the growth was 12.7% with SK-MEL-5 melanoma, 38.2% in the experiment with UACC-62 melanoma, 39.3% in the experiment with LOX IMVI melanoma and 56.4% with SK-MEL-28 melanoma.

`C#Cc1ccc(NC(=O)Cc2ccc(/C=C/C(=O)c3nccn3C)cc2)cc1`: the growth was 23% in the experiment on HCT-15 colon; 6.76% (active) in the experiment on HT29 colon; 12.7% in the experiment on SNB-75 CNS; 39.3% with SNB-19 CNS; 15.1% in the experiment with U251 CNS; 39.6% with PC-3 prostate. Besides, the growth in the experiment on SK-MEL-5 melanoma was 87.3%; in the experiment with UACC-62 melanoma, 72.9%; in the experiment with LOX IMVI melanoma, 24.1%; in the experiment on SK-MEL-28 melanoma it was 107%.

As to `Cc1ccc(-c2nnc(SCc3nc(N)nc(Nc4ccccc4F)n3)n2-c2ccccc2)cc1`, the growth with HCT-15 colon is 91.3%; with HT29 colon it was 98.5%; with SNB-75 CNS it was 102%; in the experiment on SNB-19 CNS, 91.8%; with U251 CNS, 92.8%; in the experiment on PC-3 prostate it was 87.7%. In addition, the growth in the experiment on SK-MEL-5 melanoma was 91.5%; with UACC-62 melanoma, 86%; in the experiment with LOX IMVI melanoma it was 100%; with SK-MEL-28 melanoma, 97.5%.

On to `O=C(O)/C=C/c1cn(-c2ccccc2)nc1-c1ccc(F)cc1`, for which the growth with HCT-15 colon is 101%; in the experiment with HT29 colon it was 107%; with SNB-75 CNS, 87.9%; in the experiment on SNB-19 CNS it was 92.2%; in the experiment on U251 CNS, 96.2%; in the experiment on PC-3 prostate it was 84.4%. Also, the growth in the experiment with SK-MEL-5 melanoma was 93.9%; in the experiment on UACC-62 melanoma, 88.3%; in the experiment on LOX IMVI melanoma, 95.2%; in the experiment with SK-MEL-28 melanoma, 104%.

Regarding `O=C1/C(=C/c2ccccc2)COc2ccc(O)cc21`, the growth in the experiment on HCT-15 colon was 57.1%; in the experiment on HT29 colon, 62.7%; in the experiment with SNB-75 CNS it was 99.7%; in the experiment with SNB-19 CNS it was 93.6%; in the experiment with U251 CNS it was 55.1%; with PC-3 prostate, 84.2%. Moreover, the growth with SK-MEL-5 melanoma was 97.3%; in the experiment with UACC-62 melanoma, 86.6%; in the experiment with LOX IMVI melanoma it was 89.8%; with SK-MEL-28 melanoma, 103%.

With `Cc1nc2ccccc2c(/C=C/c2ccc(Br)cc2)c1C(=O)/C=C/c1ccccc1`, the growth with HCT-15 colon is -27.3% (active); with HT29 colon, -15.1% (active); with SNB-75 CNS it was 51.3%; with SNB-19 CNS it was -11.6% (active); with U251 CNS, -81.9% (active); in the experiment on PC-3 prostate, 19.7%. In addition, the growth in the experiment on SK-MEL-5 melanoma is 6.82% (active); with UACC-62 melanoma it was -5.46% (active); in the experiment on LOX IMVI melanoma, -89.6% (active); with SK-MEL-28 melanoma, 3.46% (active).

In the case of `CC(=O)Oc1ccccc1C(=O)N(Cc1ccc2c(Cl)cc(Cl)c(O)c2n1)c1ccccc1`, the growth with HCT-15 colon was 23.8%; in the experiment on HT29 colon, 89.4%; in the experiment on SNB-75 CNS, 51.2%; with SNB-19 CNS, 42%; with U251 CNS, 27.6%; in the experiment on PC-3 prostate it was 34%. For the same compound, the growth with SK-MEL-5 melanoma was 41.5%; in the experiment on UACC-62 melanoma, 29.3%; with LOX IMVI melanoma, 38.5%; in the experiment with SK-MEL-28 melanoma, 58.3%.

On to `O=C(Nc1ncc(Cc2ccccc2)s1)c1ccc2c(c1)OCCO2`, for which the growth in the experiment with HCT-15 colon is 7.07% (active); in the experiment with HT29 colon, 4.31% (active); with SNB-75 CNS it was 9.1% (active); with SNB-19 CNS it was 35.4%; in the experiment with U251 CNS, 14.2%; with PC-3 prostate, 27.1%. Moreover, the growth is -29.7% (active) with SK-MEL-5 melanoma, 33.6% in the experiment on UACC-62 melanoma, 10.6% with LOX IMVI melanoma and 66.3% with SK-MEL-28 melanoma.

With `Cc1cccc(CN(Nc2ccccc2)c2ccccc2)n1`, the growth in the experiment on HCT-15 colon is 92.1%; with HT29 colon it was 96.3%; in the experiment on SNB-75 CNS it was 93.1%; in the experiment on SNB-19 CNS, 106%; in the experiment with U251 CNS, 91.4%; in the experiment with PC-3 prostate, 85.7%. Also, the growth in the experiment with SK-MEL-5 melanoma was 97.9%; in the experiment with UACC-62 melanoma, 96.3%; in the experiment on LOX IMVI melanoma, 98.5%; in the experiment with SK-MEL-28 melanoma, 98.7%.
